# Reference: the supplement of paper PMC6555819
# Tested on: VDR:RXRa (NR concentration 270 nM, RXRa partner concentration 90 nM)
# Test: PBM binding z-score (relative to random genomic background probes); higher = stronger binding; sequences stand for … in GC…GCGATTGACAGCGTAGAATGAAGG
# Experimental: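 Protein-binding microarray (Agilent 4x180K custom design, double-stranded 60-nt probes: 5' GC cap, 34-nt variable region, 24-nt constant primer region; full probe sequence given). Purified or IVT nuclear receptor:RXRα heterodimers (3:1 NR:RXRα, mostly 270:90 nM) or homodimers were incubated for 1 h in PBS with 2% milk and no ligand, then detected with Alexa488 antibodies. Fluorescence from o1-orientation probes (~5 replicates averaged) was converted to z-scores against 500 random hg19 background probes. Variable regions are seed direct-repeat (DR0–DR5) sites, all their single-nucleotide variants and half-site ablations.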
row,Sequence,PBM binding z-score
1,ATATGTACGTTACATCCGGGTCATTCAGGCTATG,3.54
2,TATACAGGGTCACAGGCCAGAGTACGAATGTCGA,4.92
3,AGTCAAAGTTCAGGACGAGTTAACGTAAAGCACG,2.96
4,ACTATTAGTTGAGACGAGGGCAACCTATAGGTTG,0.781
5,TCTTGTAGATGAACAGGAGGTTAAGAAAGATCGA,0.644
6,ATCTCTAGGTAACCAAGTTCAGTAAATGCCGAAC,4.07
7,CCGACTGGGGCAGCAAGGTTACCATACCATCCGG,1.25
8,AGTCAAAGTTCAGGACGAGGTTACGTAAAGCACG,4.6
9,TAGCCTATGTCATGCGGGCCAGTATAGTGTCGGC,-0.45
10,ATATGTAGGTTACATCCGGTTCATTCAGGCTATG,4.76
11,CGAACTAGGTCAAGAACAGTGAATCTCCGCACGC,1.04
12,TCTTGTAGATCAACAGGAAGTTAAGAAAGATCGA,-0.0912
13,AGAATGAGGTTATTAAGCTCAGGGAATTGCGGTC,1.38
14,CCTTACGGGACAAGGTTATAGCACGGGTGGTACG,0.416
15,CTCGAAAGGTCGTGCTCAAGTGAGTATACCAAAC,3.13
16,TCTTGGAGATCAACAGGAGGTTAAGAAAGATCGA,0.539
17,AATACAGGGTCATCGTAGGCCAGGGTACGCACAG,5.25
18,ACTTACGGGTCAACGAGGGTATAGCACGCGTATA,7.1
19,CGTCCACGGTCAGAGAGGTCAGTGAATGCCGAGT,4.97
20,TGGATGAGGTTAAAGATCAGGGAACGTGGCGTCG,2.32

row,Sequence,PBM binding z-score
1,ACTATTTGGTCAGCTGAGGTCACACACAATTCGG,4.64
2,CAAACTACGTCACCGGAAGGTCAAAGTCCGCATG,3.23
3,CAGCCTAGGTCAGGGCCCGTATAGGAGGAACGTT,0.0568
4,ATATGTAGCTTAGCTGGGGTCATTCAGACTAGGC,4.78
5,CCAGACAGGTGAATGGTAACTCAGTCTGGTACGC,-0.231
6,GTACCAAGGTGCATAGGTCGTTGATGAGTAGGCG,0.717
7,GCTCGGAGGACAAGGTCAGAGCTTTGTCCGTAGA,1.34
8,TCTCGGAGGACACGAAGGTCAGAGCATTCCAGAG,2.31
9,AATACAGGGTCATAGTAGGCCAGAGTACGCACAG,4.63
10,CGTCCAAGGTCAAAGGTGAGTGAAGAGATGACGG,4.94
11,TTACCAAGGTGAAGGTCGTTGGTCCCTCTGTAGA,0.994
12,TCAGCTAGGTCAGTTGGTCAGCTAACGAGCTGCC,0.211
13,ATCTCTAGGTAAGACTCAGTTCAGTGTAGAACGC,1.02
14,GCTATTAGTGGAAAGGGCAACCGAATGATTCTCG,0.104
15,CAAACTAGGTCAAGGTCAAAGACGGTTTGTGCCA,4.74
16,AGAAGGAGGTTATACGTAGATCAGGGAAGAAAGT,0.711
17,AGTCAAAGTTGACTAGGTAACGTAAGATTCAGCT,0.000813
18,TTACCAAGGTGAGCTGGGGTCGTTGATCCAACTC,4.15
19,CCTTACGGGTCAAGGTTATAGCACGGGTGGTACG,3.41
20,CGTCCAAGGACAGCAGGTCAGTGAAAGCGACGTG,-0.0699
